# Laboratory results published in PubChem BioAssay.
# The source made the active and inactive calls.
# Legend:
# [1] = test system: PRMT1 (protein arginine N-methyltransferase 1); experiment: small molecules binding arginine methyltransferase PRMT1 – biochemical, small-molecule microarray, 635 nm fluorescence, primary screen (AID 1088); settings: higher = more signal;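 note: binding of Prmt1 protein to compounds spotted on small-molecule microarray slides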
# [2] = growth effects on S. cerevisiae YJM789 – YJM789 clinical isolate, OD600, 24 h, basal, primary screen (AID 1089); settings: higher = more signal, called active from +8 up or from −8 down;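 note: growth of clinical yeast isolate S. cerevisiae YJM 789 seeded 1000 cells per well; test concentration not given here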
# [3] = S. pombe growth modifiers, basal conditions – strain 972, OD600, 24 h, no modulator, primary screen (AID 1090);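 note: basal condition with compound alone and no growth modifier present; test concentration not given here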; settings: S. pombe 972 growth, higher = more signal, called active from +8 up or from −8 down
# [4] = budding yeast growth modifiers under rapamycin – strain BY4716, OD600, 96 h, primary screen (AID 1091); note: test concentration not given here; settings: S. cerevisiae BY4716 + rapamycin, higher = more signal, called active from +8 up or from −8 down
# [5] = target: Torsin-1A-interacting protein 2 (Homo sapiens) (UniProt Q8NFQ8); experiment: small molecules binding lysate-expressed LULL1 – cell lysate, human LULL1 lysate, 635/667 nm fluorescence, primary screen (AID 1092); settings: small-molecule microarray, hLULL1 lysate binding, 635 nm fluorescence; higher = more signal;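 note: probe is lysate of COS7 cells overexpressing human LULL1; score merges per-feature 667 nm fluorescence with signal-to-noise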
# Chain of Torsin-1A-interacting protein 2 (Homo sapiens) (Q8NFQ8 whole entry, looked up): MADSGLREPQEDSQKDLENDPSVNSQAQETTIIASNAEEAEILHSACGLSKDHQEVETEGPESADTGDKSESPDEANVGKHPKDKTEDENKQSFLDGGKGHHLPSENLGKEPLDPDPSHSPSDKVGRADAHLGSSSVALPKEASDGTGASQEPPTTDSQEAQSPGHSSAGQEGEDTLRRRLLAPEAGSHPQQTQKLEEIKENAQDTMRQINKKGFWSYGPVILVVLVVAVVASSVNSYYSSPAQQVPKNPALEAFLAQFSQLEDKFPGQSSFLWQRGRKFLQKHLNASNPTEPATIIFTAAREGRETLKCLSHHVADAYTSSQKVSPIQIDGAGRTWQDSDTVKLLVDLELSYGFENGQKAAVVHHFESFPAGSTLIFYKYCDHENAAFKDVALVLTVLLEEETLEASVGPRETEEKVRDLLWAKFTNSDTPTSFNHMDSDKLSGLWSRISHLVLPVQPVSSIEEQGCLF
# [6] = optical density change of DRC41 E. coli – strain DRC41, OD650, 24 h, E. coli filamentation project, primary screen (AID 1093);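 note: MC1000 strain lacking acrAB efflux and sulA so SOS filamentation is blocked; test concentration not given here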; settings: E. coli DRC41 growth, higher = more signal, called active from +8 up or from −8 down
# [7] = probe aLefty2 binding to arrayed compounds – biochemical, biotinylated probe, 635/667 nm fluorescence, primary screen (AID 1094); settings: small-molecule microarray, higher = more signal;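 note: score merges spot fluorescence near 667 nm with spot signal-to-noise ratio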
# [8] = test system: Noggin (protein binding on small-molecule microarray); experiment: small molecules binding Noggin protein – biochemical, 635/667 nm fluorescence, primary screen (AID 1095); settings: 635 nm fluorescence, higher = more signal;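 note: score merges 667 nm feature fluorescence with signal to noise over triplicate slides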
# [9] = target: Neurogenic locus notch homolog protein 3 (Homo sapiens) (UniProt Q9UM47); experiment: small molecules binding NOTCH3 protein – biochemical, 635/667 nm fluorescence, primary screen (AID 1096); settings: small-molecule microarray, 635 nm fluorescence, higher = more signal
# Chain of Neurogenic locus notch homolog protein 3 (Homo sapiens) (Q9UM47 whole entry, looked up): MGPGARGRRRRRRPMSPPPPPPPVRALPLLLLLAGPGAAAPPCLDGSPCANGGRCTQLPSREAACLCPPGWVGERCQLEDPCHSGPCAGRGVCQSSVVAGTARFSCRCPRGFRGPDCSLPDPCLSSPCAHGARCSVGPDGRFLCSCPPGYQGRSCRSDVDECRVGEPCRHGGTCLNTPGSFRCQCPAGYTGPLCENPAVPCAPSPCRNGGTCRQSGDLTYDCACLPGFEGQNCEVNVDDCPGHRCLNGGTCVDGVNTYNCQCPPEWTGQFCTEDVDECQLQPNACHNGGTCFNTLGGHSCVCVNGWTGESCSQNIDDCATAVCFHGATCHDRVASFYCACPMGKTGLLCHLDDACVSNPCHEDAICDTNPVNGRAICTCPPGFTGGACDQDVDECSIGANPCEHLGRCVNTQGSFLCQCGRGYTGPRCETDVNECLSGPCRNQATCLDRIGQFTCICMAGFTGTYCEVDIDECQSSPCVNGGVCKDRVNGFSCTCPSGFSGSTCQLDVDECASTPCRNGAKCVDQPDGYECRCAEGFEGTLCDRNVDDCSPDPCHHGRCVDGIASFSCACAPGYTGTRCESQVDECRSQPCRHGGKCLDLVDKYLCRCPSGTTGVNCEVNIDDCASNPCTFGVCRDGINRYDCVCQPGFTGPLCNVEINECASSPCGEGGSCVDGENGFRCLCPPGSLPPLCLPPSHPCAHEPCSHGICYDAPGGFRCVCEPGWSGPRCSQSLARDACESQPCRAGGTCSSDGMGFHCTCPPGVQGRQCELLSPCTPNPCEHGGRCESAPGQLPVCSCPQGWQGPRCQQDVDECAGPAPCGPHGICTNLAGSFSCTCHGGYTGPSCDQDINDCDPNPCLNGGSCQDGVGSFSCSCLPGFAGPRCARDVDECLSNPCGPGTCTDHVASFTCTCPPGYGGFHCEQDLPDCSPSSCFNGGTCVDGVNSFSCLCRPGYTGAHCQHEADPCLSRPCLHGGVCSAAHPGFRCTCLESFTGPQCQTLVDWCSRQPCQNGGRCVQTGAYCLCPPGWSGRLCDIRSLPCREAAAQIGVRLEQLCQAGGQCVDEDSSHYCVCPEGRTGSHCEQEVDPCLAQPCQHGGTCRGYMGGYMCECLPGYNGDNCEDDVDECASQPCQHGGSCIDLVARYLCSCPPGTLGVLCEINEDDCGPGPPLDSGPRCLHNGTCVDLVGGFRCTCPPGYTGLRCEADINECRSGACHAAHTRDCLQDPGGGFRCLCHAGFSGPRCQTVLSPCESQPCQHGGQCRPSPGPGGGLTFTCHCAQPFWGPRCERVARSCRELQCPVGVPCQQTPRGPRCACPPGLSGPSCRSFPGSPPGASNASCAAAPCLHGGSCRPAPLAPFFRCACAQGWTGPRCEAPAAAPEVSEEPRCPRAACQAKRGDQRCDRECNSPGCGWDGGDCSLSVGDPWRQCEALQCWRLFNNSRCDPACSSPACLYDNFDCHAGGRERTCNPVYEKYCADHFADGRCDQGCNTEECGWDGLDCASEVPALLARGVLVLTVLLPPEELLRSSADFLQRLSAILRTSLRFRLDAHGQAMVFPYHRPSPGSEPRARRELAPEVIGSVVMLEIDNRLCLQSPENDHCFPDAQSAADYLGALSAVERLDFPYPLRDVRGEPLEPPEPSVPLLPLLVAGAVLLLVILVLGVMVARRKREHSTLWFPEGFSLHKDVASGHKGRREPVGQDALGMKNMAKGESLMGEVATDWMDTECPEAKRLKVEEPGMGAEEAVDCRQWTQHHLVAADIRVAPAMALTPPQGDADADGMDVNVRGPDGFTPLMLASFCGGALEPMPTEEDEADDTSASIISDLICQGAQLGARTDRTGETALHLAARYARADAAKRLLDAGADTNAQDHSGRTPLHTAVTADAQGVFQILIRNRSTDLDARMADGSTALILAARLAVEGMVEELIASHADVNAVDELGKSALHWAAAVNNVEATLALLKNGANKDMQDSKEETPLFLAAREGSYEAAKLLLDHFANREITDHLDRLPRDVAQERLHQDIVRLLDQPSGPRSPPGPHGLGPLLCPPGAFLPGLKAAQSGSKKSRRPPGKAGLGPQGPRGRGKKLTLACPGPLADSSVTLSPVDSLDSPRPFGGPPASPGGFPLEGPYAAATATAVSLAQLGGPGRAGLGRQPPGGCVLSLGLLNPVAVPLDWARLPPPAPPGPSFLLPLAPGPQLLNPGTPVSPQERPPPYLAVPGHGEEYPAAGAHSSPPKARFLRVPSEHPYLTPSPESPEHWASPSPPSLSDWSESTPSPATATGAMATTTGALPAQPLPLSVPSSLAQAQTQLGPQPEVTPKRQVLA
# [10] = probe aEGFR binding to arrayed compounds – biochemical, biotinylated probe, 635/667 nm fluorescence, primary screen (AID 1097); settings: small-molecule microarray, higher = more signal;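 note: probe is a biotinylated anti-EGFR antibody binding compounds printed on slides; score combines fluorescence near 667 nm and signal to noise of each spot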
# [11] = test system: Plasmodium falciparum Sir2 (PF13_0152, Sir2A); experiment: Plasmodium falciparum Sir2A binding compounds – biochemical, small-molecule microarray, 635 nm fluorescence, primary screen (AID 1098); settings: fluorescence 635 nm, higher = more signal;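 note: score merges spot fluorescence intensity with its signal-to-noise ratio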
# [12] = probe aDKK1 binding to arrayed compounds – biochemical, biotinylated probe, 635/667 nm fluorescence, primary screen (AID 1099); settings: small-molecule microarray, higher = more signal;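 note: score merges 667nm spot fluorescence with signal to noise across triplicate slides; reference of the scale not given here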
# [13] = probe aCHRDL2 binding to arrayed compounds – biochemical, biotinylated probe, 635/667 nm fluorescence, primary screen (AID 1100); settings: small-molecule microarray, higher = more signal
# [14] = change in splice reporter luminescence, either direction, cell-based, HEK293, spliceosome inhibition project, primary screen (AID 1101); settings: HEK293 splicing luciferase reporter, 24 h, higher = more signal, called active from +8 up or from −8 down;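 note: HEK293 cells carrying a splicing-competent luciferase reporter gene; test concentration not given here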
# [15] = target: Fibroblast growth factor 10 (Homo sapiens) (UniProt O15520); experiment: compounds binding fibroblast growth factor 10 – biochemical, small-molecule microarray, 635 nm fluorescence, primary screen (AID 1102); settings: FGF10 binding, fluorescence 635 nm, higher = more signal
# Chain of Fibroblast growth factor 10 (Homo sapiens) (O15520 whole entry, looked up): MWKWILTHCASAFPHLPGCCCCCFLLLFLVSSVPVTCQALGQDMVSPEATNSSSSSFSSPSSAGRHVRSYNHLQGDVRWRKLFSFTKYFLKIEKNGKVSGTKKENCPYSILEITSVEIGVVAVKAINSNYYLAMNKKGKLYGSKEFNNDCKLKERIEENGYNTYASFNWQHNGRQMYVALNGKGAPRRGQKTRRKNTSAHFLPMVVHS
# [16] = test system: glycogen synthase kinase-3 (GSK3A per assay name; protocol says GSK3B); experiment: compounds binding glycogen synthase kinase-3 – biochemical, small-molecule microarray, 635 nm fluorescence, GSK3A, primary screen (AID 1103); settings: fluorescence 635 nm, higher = more signal; note: the record names both GSK3A and GSK3B
# [17] = target: Epidermal growth factor receptor (Homo sapiens) (UniProt P00533); experiment: compounds binding epidermal growth factor receptor – biochemical, small-molecule microarray, 635 nm fluorescence, primary screen (AID 1104); settings: EGFR binding, higher = more signal;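 note: score merges 667 nm emission intensity with spot signal to noise over triplicate slides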
# Chain of Epidermal growth factor receptor (Homo sapiens) (P00533 whole entry, looked up): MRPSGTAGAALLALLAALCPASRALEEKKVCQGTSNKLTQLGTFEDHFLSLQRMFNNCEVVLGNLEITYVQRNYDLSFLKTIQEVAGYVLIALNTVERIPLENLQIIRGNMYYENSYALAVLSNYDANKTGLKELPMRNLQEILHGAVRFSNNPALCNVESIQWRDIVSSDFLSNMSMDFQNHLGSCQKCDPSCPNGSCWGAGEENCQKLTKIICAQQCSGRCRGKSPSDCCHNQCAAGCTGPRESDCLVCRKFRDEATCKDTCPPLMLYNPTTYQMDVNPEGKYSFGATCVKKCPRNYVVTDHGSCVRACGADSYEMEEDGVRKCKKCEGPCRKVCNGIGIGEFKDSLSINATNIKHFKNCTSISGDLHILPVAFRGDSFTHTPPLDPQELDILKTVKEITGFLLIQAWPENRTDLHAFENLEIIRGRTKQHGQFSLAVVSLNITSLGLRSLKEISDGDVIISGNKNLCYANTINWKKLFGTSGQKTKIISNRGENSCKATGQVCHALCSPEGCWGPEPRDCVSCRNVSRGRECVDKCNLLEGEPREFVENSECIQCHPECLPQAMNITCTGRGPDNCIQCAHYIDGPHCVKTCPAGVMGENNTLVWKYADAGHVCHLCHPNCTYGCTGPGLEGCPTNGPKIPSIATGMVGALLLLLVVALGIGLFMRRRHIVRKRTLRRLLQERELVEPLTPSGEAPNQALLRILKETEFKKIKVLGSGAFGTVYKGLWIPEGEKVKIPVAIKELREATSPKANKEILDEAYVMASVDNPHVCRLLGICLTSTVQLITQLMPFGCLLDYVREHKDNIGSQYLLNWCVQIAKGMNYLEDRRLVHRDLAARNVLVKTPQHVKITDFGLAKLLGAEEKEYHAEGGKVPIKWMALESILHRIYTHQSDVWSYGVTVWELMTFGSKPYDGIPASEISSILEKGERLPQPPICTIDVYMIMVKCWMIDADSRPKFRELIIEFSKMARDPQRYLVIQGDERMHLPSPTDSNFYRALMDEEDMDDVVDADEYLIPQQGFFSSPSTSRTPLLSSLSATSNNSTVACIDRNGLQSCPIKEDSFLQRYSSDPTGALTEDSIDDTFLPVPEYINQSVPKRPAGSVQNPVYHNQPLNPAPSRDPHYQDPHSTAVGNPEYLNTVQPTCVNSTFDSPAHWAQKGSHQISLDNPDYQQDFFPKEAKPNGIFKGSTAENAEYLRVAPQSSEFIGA
# [18] = target: Follistatin-related protein 3 (Homo sapiens) (UniProt O95633); experiment: compounds binding follistatin-related protein 3 – biochemical, small-molecule microarray, 635 nm fluorescence, primary screen (AID 1105); settings: FSTL3 binding, higher = more signal;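 note: score merges emission near 667 nm and signal to noise per printed spot across three slides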
# Chain of Follistatin-related protein 3 (Homo sapiens) (O95633 whole entry, looked up): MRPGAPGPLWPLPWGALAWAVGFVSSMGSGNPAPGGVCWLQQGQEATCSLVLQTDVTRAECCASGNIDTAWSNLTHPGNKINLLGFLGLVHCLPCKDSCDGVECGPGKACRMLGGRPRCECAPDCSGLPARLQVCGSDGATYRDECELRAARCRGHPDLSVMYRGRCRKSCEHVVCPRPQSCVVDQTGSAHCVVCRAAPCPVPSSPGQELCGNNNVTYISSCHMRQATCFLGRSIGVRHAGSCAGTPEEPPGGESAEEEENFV
# [19] = target: Dickkopf-related protein 1 (Homo sapiens) (UniProt O94907); experiment: small molecules binding DKK1 protein – biochemical, small-molecule microarray, 635 nm fluorescence scan, primary screen (AID 1106); settings: higher = more signal;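 note: score merges emission near 667 nm with signal to noise over three replicate slides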
# Chain of Dickkopf-related protein 1 (Homo sapiens) (O94907 whole entry, looked up): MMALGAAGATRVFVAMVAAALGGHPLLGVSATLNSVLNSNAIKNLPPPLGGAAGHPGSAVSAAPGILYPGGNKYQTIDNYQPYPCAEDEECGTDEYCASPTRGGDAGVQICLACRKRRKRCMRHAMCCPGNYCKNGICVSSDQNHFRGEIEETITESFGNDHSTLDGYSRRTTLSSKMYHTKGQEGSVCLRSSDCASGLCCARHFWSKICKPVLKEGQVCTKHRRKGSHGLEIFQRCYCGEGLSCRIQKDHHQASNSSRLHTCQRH
# [20] = test system: Inhibin beta A chain (activin A); experiment: small molecules binding activin A – biochemical, small-molecule microarray, 635 nm fluorescence scan, primary screen (AID 1107); settings: INHBA, higher = more signal;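 note: mouse activin A protein probed at 4.33 µg/mL on printed slides; score merges bound-protein fluorescence near 667 nm with spot signal-to-noise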
Structure (SMILES),composite z-score [1],z-score [2],z-score [3],z-score [4],composite z-score [5],z-score [6],composite z-score [7],composite z-score [8],composite z-score [9],composite z-score [10],composite z-score [11],composite z-score [12],composite z-score [13],z-score [14],composite z-score [15],composite z-score [16],composite z-score [17],composite z-score [18],composite z-score [19],composite z-score [20]
O=C1N(Cc2ccccc2)c2ccccc2C[C@@]12COC(c1ccc(OCCCO)cc1)=N2,1.56,-0.91 (inactive),-1.56 (inactive),2.83 (inactive),3,1.54 (inactive),0.249,1.07,0.944,-0.0238,1.32,1.79,1.12,-0.136 (inactive),0.596,1.31,-0.433,0.0633,-0.318,1.13
COc1cc(C(O)C2C=CC3C(=O)N(c4ccccc4)C(=O)C3N2Nc2ccccc2F)cc(OC)c1OC (stereo not given),1.54,0.785 (inactive),0.578 (inactive),1.32 (inactive),3.58,-0.629 (inactive),0.122,0.334,1.09,-0.027,1.41,0.521,0.55,0.392 (inactive),1.35,1.34,-0.117,0.479,-0.0657,0.519
C=CCN1C(=O)[C@@]2(O[C@@H](CCn3cc([C@H](O)c4ccccc4)nn3)[C@H]([Si](C)(C)c3ccc(OC)cc3)[C@H]2C)c2cc(N3C(=O)c4cccc5cccc3c45)ccc21,0.183,0.584 (inactive),1.18 (inactive),1.31 (inactive),1.5,-0.76 (inactive),-0.189,-0.684,-0.193,-0.199,0.0764,-0.236,0.401,-0.447 (inactive),-0.859,-1.37,-1.04,-1.06,-1.12,-0.893
O=C1C=C(c2ccccc2)C(=O)C2=C1CC([C@H]1Oc3ccccc3S(=O)(=O)N3CCC[C@@H]13)=CC2,0.345,-0.418 (inactive),-3.32 (inactive),13.4 (active),-0.101,0.542 (inactive),-0.183,-0.194,0.0989,-0.135,-0.365,-0.191,-0.569,-2.32 (inactive),0.0925,-0.009,0.0548,-0.365,0.155,0.718
C=CC1c2cc(O)c(OC)cc2CCN1C (stereo not given),-0.648,-0.763 (inactive),-0.819 (inactive),0.0904 (inactive),0.134,-0.223 (inactive),0.0112,-0.542,-0.821,-0.135,0.21,0.416,0.759,0.978 (inactive),-0.169,-1.24,-0.534,-0.332,-0.26,0.725
CC1CC/C=C\[C@H]2OC34C=CCN(C(C)(C)C)C(=O)[C@H]3N(CCCO)C(=O)[C@@H]4C2C(=O)O1 (stereo not given in full),-0.672,0.884 (inactive),0.743 (inactive),1.14 (inactive),1.86,0.545 (inactive),-0.214,-0.556,-0.281,-0.249,0.28,-0.107,0.4,0.964 (inactive),-0.0987,-0.592,-0.927,-0.943,-0.863,0.406
CN1C(=O)C2C=CC(C(O)c3ccc(-c4ccccc4)s3)N(NC(=O)OC(C)(C)C)C2C1=O (stereo not given),0.938,-0.673 (inactive),1.47 (inactive),0.0406 (inactive),2.92,-0.328 (inactive),0.367,-0.0619,0.687,-0.033,0.871,0.625,1.04,2.11 (inactive),0.171,0.484,0.609,1.02,0.207,0.86
CC1CC/C=C\[C@H]2OC34C=CCN(Cn5nnc6ccccc65)C(=O)[C@H]3N(CCCCCCO)C(=O)[C@@H]4C2C(=O)O1 (stereo not given in full),-0.526,0.28 (inactive),-0.0728 (inactive),0.105 (inactive),2.9,0.167 (inactive),-0.205,-1.09,-0.368,-0.33,0.765,-0.252,0.794,0.468 (inactive),-0.835,-0.759,-0.951,-1.23,-1.36,-0.306
O=C1O[C@H](c2ccccc2)[C@H](c2ccccc2)N2[C@H]1[C@@H](C(=O)O)[C@]1(C(=O)Nc3ccc(C#CCCO)cc31)[C@H]2c1ccc(OCCO)cc1,0.862,0.19 (inactive),-0.428 (inactive),-0.502 (inactive),1.98,1.71 (inactive),0.547,0.452,0.105,-0.0304,-0.164,0.564,0.834,-0.155 (inactive),1.12,1.27,0.0453,0.446,0.488,1.31
C=CCC(OC(C)=O)[C@@H]1[C@@H](N(Cc2ccc(-c3ccccc3)cc2)C(=O)c2cccc3ccccc23)c2cc(OCCCO)ccc2N1C(=O)Cc1ccc(OC)cc1 (stereo not given in full),-0.159,-0.774 (inactive),0.0643 (inactive),-0.631 (inactive),-0.203,-1.09 (inactive),0.0748,0.417,-0.477,0.122,0.057,0.267,0.516,-0.149 (inactive),0.345,-0.102,0.0253,0.13,-0.113,1.37
